Test results reported in PubChem BioAssay (NCI).
Compounds without any hit were thinned out: in the full panel of roughly 83,000, 20% have a hit.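 A percent growth of 40 corresponds to 60% growth inhibition; 0 means no net growth; -100 means all cells died. Active threshold: below 10.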 Active and inactive are the calls of the source.

These compounds were tested on HL-60(TB) leukemia (assay: NCI-60 one-dose screen, 48 h (100 = growth as untreated, 0 = no growth, -100 = all killed)). Settings: 10 µM unless noted.

SMILES | growth
CCc1ccc(-c2ccc(Nc3ccccc3)nn2)cc1S(N)(=O)=O | 47.4% (inactive)
CCN1C(=O)N(c2ccccc2)C2NC(=S)N(/N=C/C=C/c3ccccc3OC)C21 (stereo not given) | -44.9% (active)
Oc1c(Cl)cc(Oc2cc(Cl)c(O)c(CN3CCOCC3)c2)cc1CN1CCOCC1 | 86.7% (inactive)
CC(O)c1cc[cH-]c1.[Fe+2].c1cc[cH-]c1 (stereo not given) | 92.9% (inactive)
O=c1[nH]c2ccc(Br)cc2c2c1C(c1ccc(Cl)cc1)c1c(ncn3nc(-c4ccco4)nc13)O2 (stereo not given) | 72.7% (inactive)
O=C(NOC1OC(CO)C(O)C(O)C1O)Nc1ccccc1 (stereo not given) | 74.5% (inactive)
COc1cc(-c2n[nH]nc2-c2ccccn2)cc(OC)c1OC | 83.3% (inactive)
N=C(N)c1ccc(-c2ccc(-c3ccc(F)cc3)s2)s1 | -57.6% (active)
CCCc1cc(=O)n2c(C(=O)Nc3cccc(C(=O)OCC)c3)c(C(=O)Nc3ccc(F)cc3)sc2n1 | 73.6% [30 µM] (inactive)
CN1CCN(CCOc2ccc(-c3cnc4c(-c5ccc(C(F)(F)F)cc5)cnn4c3)cc2)CC1 | -32.5% (active)
O=C1/C(=C/c2ccccc2F)CN(C(=O)C(Cl)Cl)C/C1=C\c1ccccc1F | -30.7% (active)
Cc1c(C(=O)Nc2ccccc2F)sc2c(=O)[nH]cnc12 | 83.2% (inactive)
CCc1ccc(CNCC(O)c2ccccc2)cc1 (stereo not given) | 95.7% (inactive)
CC1=C([Se]CC(OC(=O)[C@@H](CO)NC(=O)OC(C)(C)C)C(=O)NC(C)(C)C)C(=O)c2ccccc2C1=O (stereo not given in full) | -36.2% (active)
Clc1cc(Cl)cc(Nc2ccc3cc(OCCCN4CCOCC4)ccc3n2)c1 | 26.7% (inactive)
CCCNCCC(C)=O | 108% (inactive)
N#C/C(=C1C=C/C(=N/O)C(Cl)=C/1)c1ccc(Cl)cc1 | 61.1% (inactive)
COc1ccc(-c2nn(-c3ccc(NC(=O)Nc4ccc(Cl)c(Cl)c4)cc3)cc2-c2ccncc2)cc1Cl | 5.24% (active)
O=C1c2ccccc2NC(c2cn(-c3ccccc3)nc2-c2cccnc2)N1Cc1ccccc1 (stereo not given) | 9.6% (active)
Cc1c(C(=O)Nc2nc3ccccc3[nH]2)cnn1-c1ccccn1 | 58.5% (inactive)

SMILES | growth
CCOC(=O)C1OC1c1ccccc1 (stereo not given) | 97% (inactive)
Oc1ccc(C(c2ccc(O)cc2)c2ccc(Cl)cn2)cc1 | 101% (inactive)
CCNCCCCNCCCCNCCCCNCCCCNCC | 127% (inactive)
CCOc1cccc(/C=N/NC(=O)c2ccccc2Nc2ccnc(C(F)(F)F)c2)c1O | -4.47% (active)
CCOP(=O)(OCC)C1CP(=O)(c2ccccc2)CC(C)=C1Cl (stereo not given) | 92.1% (inactive)
CCNc1nnc(COc2ccc(CNC(=O)CCCC/C=C/C(C)C)cc2OC)o1 | 98.4% (inactive)
C#CC[C@@H]1C[C@]2(C)[C@H]3CC=C4[C@H]5[C@@H](C)[C@H](C)CC[C@]5(C(=O)NCCCCCCCCN)CC[C@@]4(C)[C@]3(C)CC[C@H]2C(C)(C)[C@H]1OC(C)=O | -15.1% (active)
C#COc1cccc(Nc2ncnc3cc(NC(=O)[C@H](C)Cl)ccc23)c1 | 99.4% [6.25 µM] (inactive)
Cc1cc2c(C(=O)NCC#N)cccc2n1-c1nc2c(c(NCc3ccccc3)n1)CCCC2 | -23.5% (active)
O=C(Oc1ccc[nH]c1=O)c1cccc(Cl)c1 | 87.6% (inactive)
C=CC[N+](C)(C)C | 107% (inactive)
COc1ccc2c(ccc[n+]2C)c1 | 132% (inactive)
C=C1C(=O)O[C@H]2[C@H]1CC/C(COC(=O)C(=O)c1c[nH]c3ccc(OC)cc13)=C\CC[C@@]1(C)O[C@@H]21 | -53.2% (active)
O=c1cc(C(F)(F)F)c2cc(-c3cc4ccccc4c(=O)o3)c(O)cc2o1 | 38.3% (inactive)
Cc1cc(-c2cc(O)ccc2Cl)cc2nnc(Nc3ccc(OCCN4CCCC4)cc3)nc12 | -63.5% (active)
CN1[C@@H]2CC[C@H]1/C(=C\c1ccccc1)C1=C2[C@@H](c2ccccc2)C(C#N)=C(N)O1 | 60.4% (inactive)
NNC(=O)c1ccccc1N | 122% (inactive)
CCN(CC)CCCC(C)Nc1cc(-c2cccc(OC(F)(F)F)c2)nc2ccc(N3CCCC3)cc12 (stereo not given) | -61% (active)
C[C@]12CC[C@H]3[C@@H](CC=C4C[C@@H](O)CC[C@@]43C)[C@@H]1CC[C@@H]2C(=O)C/C=N/O | 78.9% (inactive)
CC(C)CCSc1nc(NNC(N)=O)c(C#N)c(-c2ccccc2)n1 | 99.8% (inactive)
